# Bioassay records deposited in PubChem BioAssay by several laboratories.
# Compounds with a hit are over-represented: about 1.6% of the library has one in this group of screens.
# GC-B act = GC-B (human) receptor activation | P20594 | activation, % at 10 µM | hit rate 0.11% among 370,000 | HEK293-GC-B cells, CNP EC30, cGMP TR-FRET; 0% at EC30 CNP, 100% saturating CNP | AID 1920062;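 active = activation at 10 µM reaching about 35% in either raw or pattern-adjusted values, limit read from the data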
# V-ATPase pHluor = yeast V-ATPase proton transport regulation by pHLuorin. S. cerevisiae, pHLuorin cytosolic pH fluorescence. response, % at 10 µM. hit rate 0.37% among 350,000. AID 504577; in the data active = response mostly above about 7.3%, no sharp cut-off; inactive = mostly below about 5.4%; also: actives read high
# GC-A act = GC-A (human) enzyme activation; P16066; HEK293 GC-A cells, cGMP TR-FRET, EC30 ANP; 0% at EC30 ANP, 100% saturating ANP; hit rate 0.14% among 370,000; activation, % at 10 µM; in the data active = activation above about 40%
# Target sequence (P16066 whole entry, looked up): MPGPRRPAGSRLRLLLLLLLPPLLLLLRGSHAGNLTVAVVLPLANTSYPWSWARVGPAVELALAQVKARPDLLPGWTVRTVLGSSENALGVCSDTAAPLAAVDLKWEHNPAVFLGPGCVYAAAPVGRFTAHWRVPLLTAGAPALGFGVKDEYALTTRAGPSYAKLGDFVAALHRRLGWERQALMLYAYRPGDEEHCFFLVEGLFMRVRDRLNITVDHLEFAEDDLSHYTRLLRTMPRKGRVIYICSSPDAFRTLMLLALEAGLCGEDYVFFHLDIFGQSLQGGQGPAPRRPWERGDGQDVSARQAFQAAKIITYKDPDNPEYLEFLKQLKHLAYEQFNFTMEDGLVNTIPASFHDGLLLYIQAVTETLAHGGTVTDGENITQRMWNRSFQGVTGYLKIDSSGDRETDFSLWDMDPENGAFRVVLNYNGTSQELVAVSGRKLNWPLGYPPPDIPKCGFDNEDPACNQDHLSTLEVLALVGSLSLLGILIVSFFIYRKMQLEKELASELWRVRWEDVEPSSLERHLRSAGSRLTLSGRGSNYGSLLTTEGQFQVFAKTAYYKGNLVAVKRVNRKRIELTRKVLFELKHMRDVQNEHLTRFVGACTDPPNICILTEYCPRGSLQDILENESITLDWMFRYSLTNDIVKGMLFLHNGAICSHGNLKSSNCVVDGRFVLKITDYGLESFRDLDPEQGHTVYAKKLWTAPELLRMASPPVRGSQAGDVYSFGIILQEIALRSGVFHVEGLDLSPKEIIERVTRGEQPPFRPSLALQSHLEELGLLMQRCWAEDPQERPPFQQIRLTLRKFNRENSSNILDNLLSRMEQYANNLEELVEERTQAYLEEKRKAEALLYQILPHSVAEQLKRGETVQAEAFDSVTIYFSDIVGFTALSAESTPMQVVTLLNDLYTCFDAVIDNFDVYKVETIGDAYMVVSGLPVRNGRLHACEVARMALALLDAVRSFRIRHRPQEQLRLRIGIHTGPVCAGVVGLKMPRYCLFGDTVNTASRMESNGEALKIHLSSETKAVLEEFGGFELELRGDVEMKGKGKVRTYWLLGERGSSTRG
# Rce1 inhib = yeast Ras-converting enzyme inhibition; Q03530; yeast membranes, quenched prenylated peptide cleavage fluorescence; calls only; hit rate 0.27% among 290,000; AID 2563;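 active = fall in fluorescence gain of 50% or more versus controls, with final raw signal at or below 3038400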;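 also: plate controls were neutral control wells for no effect and wells lacking membranes for full effect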
# Efflux pump inh = inhibitors of Candida antifungal efflux pumps expressed in yeast. S. cerevisiae Candida pump triplex, Nile Red efflux. inhibition, % at 10 µM. hit rate 0.44% among 330,000;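 active = plate passing quality check with inhibition over a set limit, or well fluorescence over plate mean plus 4 SD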;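 also: Nile Red retained in pooled yeast measured as flow cytometry median fluorescence; 0% = buffer negative control and 100% = Enniatin B positive control; higher means more Nile Red kept so more efflux inhibition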
# NSD2 inh = inhibitors of human histone methyltransferase NSD2. hit rate 0.54% among 310,000. NSD2 peptide methylation, AlphaScreen, 120 min. AID 743445. O96028. inhibition, % at 12.5 µM; in the data active = inhibition above about 50%
# Yeast cmpd fluor = flagged as fluorescent in efflux inhibitor counter-screen | shares compounds with Efflux pump inh | S. cerevisiae AD/pABC3, compound fluorescence, flow cytometry | fluorescence ratio to DMSO, % at 10 µM | hit rate 4% among 1,700;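 active = fluorescence ratio to DMSO above its plate's cutoff, the plate mean ratio plus 5 SD, cut at about 210% in these data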;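 also: unstained yeast with no Nile Red so the signal is compound autofluorescence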
# CaMdr1 efflux inh = Candida Mdr1 efflux pump inhibition | hit rate 1% among 1,700 | inhibition, % at 10 µM | shares compounds with Efflux pump inh | S. cerevisiae AD/CaMDR1, Nile Red efflux, flow cytometry; in the data active = inhibition above about 26%;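 also: 0% = DMSO vehicle and 100% = reference inhibitor; higher means more Nile Red retained so more efflux inhibition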
# Cdr2 pump inh = Candida Cdr2 efflux pump inhibition; shares compounds with Efflux pump inh; S. cerevisiae AD/CaCDR2, Nile Red retention, flow cytometry; hit rate 4% among 1,700; Nile Red retention ratio vs DMSO, % at 10 µM; in the data active = Nile Red retention ratio vs DMSO above about 190%;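 also: higher ratio means more blocking of Cdr2 efflux of the dye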
# CaCdr1 efflux inh = blocks the Candida albicans Cdr1 efflux pump in yeast; S. cerevisiae AD/CaCDR1, Nile Red efflux, flow cytometry; inhibition, % at 10 µM; shares compounds with Efflux pump inh; hit rate 1% among 1,700;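 active = inhibition above the screen-wide mean plus twice its standard deviation, cut at about 32% in these data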
# * = called active by the depositor; i = inactive; . = no result given; + = active, no number.
SMILES,GC-B act,V-ATPase pHluor,GC-A act,Rce1 inhib,Efflux pump inh,NSD2 inh,Yeast cmpd fluor,CaMdr1 efflux inh,Cdr2 pump inh,CaCdr1 efflux inh
CCC(C)(C)NC(=O)C(c1ccccc1F)N(C(=O)c1ccn[nH]1)c1ccccc1 (stereo not given),-4,2,-11,i,0.4*,-5,93,0,108,0
CCN(CC)c1ccc(/C=C/c2ccc3ccc(OC)cc3[n+]2CC)cc1,-11,-1,-16,i,16*,76*,+,11,155,9
Cc1ccc(-c2nc3s/c(=C\c4ccco4)c(=O)n3n2)cc1,-4,4,2,i,0.8*,7,97,0,97,0
Cc1ccc(S(=O)(=O)N2CCOCC2)cc1NC(=O)CNC1CCCC1,3,2,1,i,0,2,.,.,.,.
O=C1c2cc(Cl)ccc2OC2(CCNCC2)C12CC(c1ccccc1)=NO2 (stereo not given),-1,-4,4,i,0,.,91,0,95,0
COc1ccc(-c2c(-c3cc(OC)cc(OC)c3)n(C)c3ccc(-c4ccc(OC)c(F)c4)cc23)cc1,5,2,2,.,1,.,.,.,.,.
Cc1ccccc1SCC(=O)Nc1cc(S(=O)(=O)N2CCOCC2)ccc1N1CCOCC1,-3,-2,0,i,0.8*,0,108,0,110,0
CSc1ccccc1C(=O)Nc1ccc(C)c(C)c1,0,1,6,i,1.4*,1,108,0,114,0
O=C(NCCc1nc2ccccc2n1CCOc1ccc2cccnc2c1)C1CCCCC1,-6,.,-3,.,.,.,.,.,.,.
COc1ccc(-c2c3c(nc4sc5c(=O)[nH]c(C)nc5c24)CCC3)cc1,-14,7,-13,i,0,0,.,.,.,.
C[C@@H]1[C@H](O)[C@@H](C)/C=C/C=C/C=C/C=C/C=C/C=C/C=C/[C@H](OC2O[C@H](C)[C@@H](O)[C@H](N)[C@@H]2O)C[C@@H]2O[C@](O)(C[C@@H](O)C[C@@H](O)[C@H](O)CC[C@@H](O)C[C@@H](O)CC(=O)O[C@H]1C)C[C@H](O)[C@H]2C(=O)O (stereo not given in full),-9,.,3,.,.,.,.,.,.,.
COc1cc(/C=C2\SC(=S)N(NC(=O)c3ccc(O)cc3)C2=O)ccc1O,-5,8,-1,i,1,21,.,.,.,.
COc1cc(C2C(C#N)=C(N)Oc3cc(N(C)C)ccc32)cc2c1OCO2 (stereo not given),-7,-1,-15,.,1,1,.,.,.,.
Cc1ccc(NC(=O)Cn2nc(C)cc2C)cc1,0,1,1,i,0,2,.,.,.,.
O=C1c2cc(Cl)ccc2OC2(CCNCC2)C12CC(c1ccc(Cl)cc1)=NO2 (stereo not given),.,3,.,i,.,.,121,1,114,0
Cc1onc(-c2c(F)cccc2Cl)c1C(=O)NC(=S)NC1CCS(=O)(=O)C1 (stereo not given),4,2,-2,i,6.5*,-2,92,0,112,0
CCOC(=O)N1CCN(C(=O)c2ccc(C#CC3(O)CCCCC3)cc2)CC1,0,1,6,i,0,-5,.,.,.,.
COC(=O)C1CN(Cc2ccc(Cl)cc2)CCS(=O)(=O)N1Cc1cn(Cc2ccc(Cl)cc2)nn1 (stereo not given),-8,.,-14,.,.,.,.,.,.,.
CCOC(=O)c1ccccc1NC(=O)C1CC(=O)N(C2CCCCC2)C1 (stereo not given),-3,-2,-6,i,6.2*,0,108,0,94,0
O=S(=O)(Nc1ccc2oc(-c3ccccc3)nc2c1)c1ccccc1,-4,-2,0,i,0,-1,.,.,.,.
O=C(O)C1CCN(C(=O)c2ccccc2Cl)CC1,7,7,0,i,0,0,.,.,.,.
CCOc1ccc(-c2c(C(=O)N/N=C(\C)c3ccccc3OC)nnn2-c2nonc2N)cc1,3,-5,1,i,0,1,98,0,92,0
COc1ccc(-c2c(Cc3ccccc3)nc(NC(=O)c3ccccc3F)n2C)cc1,0,.,-1,.,.,.,.,.,.,.
Cc1ccccc1CN1CCCCC(NC(=O)c2ccc(N(C)C)cc2)C1=O (stereo not given),-2,.,1,.,.,.,.,.,.,.
O=C(O)C(Cc1c[nH]c2ccccc12)NS(=O)(=O)c1cccc2nsnc12 (stereo not given),3,2,0,i,24*,-1,79,0,95,0
SMILES,GC-B act,V-ATPase pHluor,GC-A act,Rce1 inhib,Efflux pump inh,NSD2 inh,Yeast cmpd fluor,CaMdr1 efflux inh,Cdr2 pump inh,CaCdr1 efflux inh
O=C(COC(=O)c1ccccc1Br)NCCN1C(=O)CSC1=O,0,2,1,i,1.1*,26,99,0,93,0
COc1ccc(C(=O)CSc2nnc(CNc3ccc(C)cc3C)n2Cc2ccco2)cc1,-15,5,-28,i,1.1*,-2,106,0,103,0
CC(C)C(=O)N1CCC2(CC1)Oc1ccc(Cl)cc1C(=O)C21CC(c2ccc(Cl)cc2)=NO1 (stereo not given),-1,-6,0,i,0,.,103,0,121,0
O=C(O)CCN1C(=O)/C(=C\c2ccncc2)SC1=S,-1,-2,1,i,0,-6,.,.,.,.
COc1ccc(-c2nc(NC(=O)CSc3nnc(C)s3)ns2)cc1,-2,0,8,i,0.8*,.,100,0,101,0
NC(=S)NNC(=O)[C@@H]1CCCC[C@@H]1C(=O)O,.,-1,.,i,15*,-3,101,0,104,0
COc1ccc(-n2c(COc3ccc(Cl)cc3)nnc2SCC(=O)Nc2ccc3c(c2)OCO3)cc1,-3,.,-11,.,.,1,.,.,.,.
Cc1cc(C)cc(N(CC(=O)NC2CCC(C)CC2)S(=O)(=O)c2ccccc2)c1 (stereo not given),-15,.,-16,.,.,1,.,.,.,.
N#Cc1c(-c2ccccc2)cc(-c2cccs2)nc1SCC(=O)O,-3,-4,0,i,1.3*,6,114,0,87,0
COc1ccc(S(=O)(=O)N/N=C(/C)c2ccncc2)cc1,5,9,2,i,5.7*,-3,101,0,114,0
CCOc1ccc(NC(=O)CSc2ncn[nH]2)c([N+](=O)[O-])c1,3,-2,4,i,18*,1,98,0,85,0
COc1ccc(S[C@]2(C(=O)NC(C)C)CC(=O)N[C@@H]2c2ccc(OC)cc2)cc1,-3,.,-1,.,.,.,.,.,.,.
Cc1cccn2c(=O)c3cc(S(=O)(=O)c4ccc(F)cc4)c(=N)n(Cc4ccco4)c3nc12,0,2,11,i,0.6*,12,106,0,114,0
